Test results from PubChem BioAssay.
Active and inactive are the calls of the source.

Assays:
[1] = tested on: Plasmodium falciparum Sir2 (PF13_0152, Sir2A); test: pfSir2 binders on small-molecule microarrays, primary screen, biochemical, small-molecule microarray, 635 nm fluorescence (AID 1098); settings: small-molecule microarray binding, fluorescence 635 nm; higher = more signal;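 also: score merges spot fluorescence intensity with its signal-to-noise ratio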
[2] = small-molecule microarray binders of probe aDKK1, primary screen, biochemical, biotinylated probe, 635/667 nm fluorescence (AID 1099); settings: higher = more signal;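 also: score merges 667nm spot fluorescence with signal to noise across triplicate slides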
[3] = small-molecule microarray binders of probe aCHRDL2, primary screen, biochemical, biotinylated probe, 635/667 nm fluorescence (AID 1100); settings: higher = more signal
[4] = splicing luciferase reporter signal modulators, primary screen, spliceosome inhibition project, cell-based, HEK293, splice +/- reporter (AID 1101); settings: luminescence, 24 h, higher = more signal, called active from +8 up or from −8 down;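 also: HEK293 cells carrying a splicing-competent luciferase reporter gene; test concentration not given here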
[5] = target: Fibroblast growth factor 10 (Homo sapiens) (UniProt O15520); test: FGF10 binders on small-molecule microarrays, primary screen, biochemical, small-molecule microarray, 635 nm fluorescence (AID 1102); settings: FGF10 binding, fluorescence 635 nm, higher = more signal
[6] = tested on: glycogen synthase kinase-3 (GSK3A per assay name; protocol says GSK3B); test: GSK3 binders on small-molecule microarrays, primary screen, biochemical, small-molecule microarray, 635 nm fluorescence, GSK3A (AID 1103); settings: small-molecule microarray binding, fluorescence 635 nm; higher = more signal; also: the record names both GSK3A and GSK3B
[7] = target: Epidermal growth factor receptor (Homo sapiens) (UniProt P00533); test: EGFR binders on small-molecule microarrays, primary screen, biochemical, small-molecule microarray, 635 nm fluorescence (AID 1104); settings: EGFR binding, higher = more signal;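 also: score merges 667 nm emission intensity with spot signal to noise over triplicate slides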
[8] = target: Follistatin-related protein 3 (Homo sapiens) (UniProt O95633); test: FSTL3 binders on small-molecule microarrays, primary screen, biochemical, small-molecule microarray, 635 nm fluorescence (AID 1105); settings: FSTL3 binding, higher = more signal;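 also: score merges emission near 667 nm and signal to noise per printed spot across three slides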
[9] = target: Dickkopf-related protein 1 (Homo sapiens) (UniProt O94907); test: DKK1 binders on small-molecule microarrays, primary screen, biochemical, small-molecule microarray, 635 nm fluorescence scan (AID 1106); settings: DKK1 binding, higher = more signal;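 also: score merges emission near 667 nm with signal to noise over three replicate slides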
[10] = tested on: Inhibin beta A chain (activin A); test: INHBA (activin A) binders on microarrays, primary screen, biochemical, small-molecule microarray, 635 nm fluorescence scan (AID 1107); settings: small-molecule microarray binding, higher = more signal;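 also: mouse activin A protein probed at 4.33 µg/mL on printed slides; score merges bound-protein fluorescence near 667 nm with spot signal-to-noise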
[11] = tested on: Human papillomavirus type 1a protein E7 (residues 44-93); test: HPV1a E7 fragment binders on microarrays, primary screen, biochemical, small-molecule microarray, residues 44-93, 635 nm fluorescence (AID 1108); settings: small-molecule microarray binding, fluorescence 635 nm; higher = more signal;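 also: E7 fragment applied at 1 µg/mL in TBST for 1 h at 4 C; score combines spot fluorescence with its signal to noise ratio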
[12] = modulators of HCV replicon luciferase signal, primary screen, HCV replication inhibitor project, Huh7 cells, luciferase reporter (AID 1109); settings: 48 h, higher = more signal;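 also: huh7 hepatoma cells harbouring a luciferase neomycin HCV replicon reporter; luciferase luminescence as measure of HCV replicon replication; test concentration not given here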
[13] = target: Left-right determination factor 2 (Homo sapiens) (UniProt O00292); test: LEFTY2 binders on small-molecule microarrays, primary screen, biochemical, small-molecule microarray, 635 nm fluorescence scan (AID 1110); settings: LEFTY2 binding, higher = more signal
[14] = target: Calmodulin-1 (Homo sapiens) (UniProt P0DP23); test: CALM1 binders on microarrays, EGTA buffer, profiling panel, biochemical, small-molecule microarray, Cy5-labelled CALM1 (AID 1111); settings: Cy5-CALM1 binding fluorescence, higher = more signal;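 also: labelled calmodulin applied in Tris saline Tween buffer holding calcium plus EGTA and DTT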
[15] = target: Calmodulin-1 (Homo sapiens) (UniProt P0DP23); test: calcium-bound CALM1 binders on microarrays, profiling panel, artefact control for SMM control-protein annotation, biochemical, small-molecule microarray, Cy5-labelled CALM1, plus calcium (AID 1112); settings: Cy5-CALM1 binding fluorescence, higher = more signal;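 also: score merges spot fluorescence with signal to noise from triplicate slides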
[16] = small-molecule microarray binders of probe aWnt5a, primary screen, biochemical, biotinylated probe, 635/667 nm fluorescence (AID 1113); settings: higher = more signal;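 also: score merges 667 nm fluorescence intensity with signal-to-noise per printed feature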
[17] = small-molecule microarray binders of probe aShh, primary screen, biochemical, biotinylated probe, 635/667 nm fluorescence (AID 1114); settings: higher = more signal;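 also: probe is biotin-labelled aShh protein from a stem cell growth factor screen; measures binding of labelled protein to compounds printed on the slide; score merges feature fluorescence at 667 nm with signal-to-noise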
[18] = small-molecule microarray binders of probe aNog, primary screen, biochemical, biotinylated probe, 635/667 nm fluorescence (AID 1115); settings: higher = more signal;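 also: probe is biotinylated aNog protein used at 0.15 µg/mL for 1 h at 4 C; z-score combines 667 nm fluorescence of each spot with its signal to noise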
[19] = target: Torsin-1A-interacting protein 1 (Homo sapiens) (UniProt Q5JTV8); test: LAP1 binders from COS7 cell lysate, primary screen, small-molecule microarray, 635/667 nm fluorescence (AID 1116); settings: COS7-hLAP1 lysate binding, 635 nm fluorescence, higher = more signal
[20] = target: Alpha-bungarotoxin (Bungarus multicinctus) (UniProt P60615); test: alpha-bungarotoxin binders on microarray, profiling panel, artefact control for SMM control protein annotation, biochemical, small-molecule microarray, Alexa647 label, 635/667 nm fluorescence (AID 1117); settings: alpha-BTX-A647 binding fluorescence, higher = more signal
Chain of Alpha-bungarotoxin (Bungarus multicinctus) (P60615 whole entry, looked up): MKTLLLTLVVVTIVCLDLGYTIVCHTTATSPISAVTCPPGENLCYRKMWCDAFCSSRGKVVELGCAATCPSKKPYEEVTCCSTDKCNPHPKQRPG

Chain of Fibroblast growth factor 10 (Homo sapiens) (O15520 whole entry, looked up): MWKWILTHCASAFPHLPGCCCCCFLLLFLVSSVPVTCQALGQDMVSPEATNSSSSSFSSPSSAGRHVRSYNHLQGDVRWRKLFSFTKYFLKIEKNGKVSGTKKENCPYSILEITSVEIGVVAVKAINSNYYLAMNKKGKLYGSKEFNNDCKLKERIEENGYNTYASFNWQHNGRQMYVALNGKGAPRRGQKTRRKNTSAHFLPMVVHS
Chain of Follistatin-related protein 3 (Homo sapiens) (O95633 whole entry, looked up): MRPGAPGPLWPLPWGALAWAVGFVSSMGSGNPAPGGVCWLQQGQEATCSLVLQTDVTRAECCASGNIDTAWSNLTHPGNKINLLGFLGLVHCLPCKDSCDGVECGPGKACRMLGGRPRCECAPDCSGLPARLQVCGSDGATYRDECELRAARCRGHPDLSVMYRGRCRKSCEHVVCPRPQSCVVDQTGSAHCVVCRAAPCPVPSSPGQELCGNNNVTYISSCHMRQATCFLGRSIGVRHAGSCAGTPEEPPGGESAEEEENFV
Chain of Torsin-1A-interacting protein 1 (Homo sapiens) (Q5JTV8 whole entry, looked up): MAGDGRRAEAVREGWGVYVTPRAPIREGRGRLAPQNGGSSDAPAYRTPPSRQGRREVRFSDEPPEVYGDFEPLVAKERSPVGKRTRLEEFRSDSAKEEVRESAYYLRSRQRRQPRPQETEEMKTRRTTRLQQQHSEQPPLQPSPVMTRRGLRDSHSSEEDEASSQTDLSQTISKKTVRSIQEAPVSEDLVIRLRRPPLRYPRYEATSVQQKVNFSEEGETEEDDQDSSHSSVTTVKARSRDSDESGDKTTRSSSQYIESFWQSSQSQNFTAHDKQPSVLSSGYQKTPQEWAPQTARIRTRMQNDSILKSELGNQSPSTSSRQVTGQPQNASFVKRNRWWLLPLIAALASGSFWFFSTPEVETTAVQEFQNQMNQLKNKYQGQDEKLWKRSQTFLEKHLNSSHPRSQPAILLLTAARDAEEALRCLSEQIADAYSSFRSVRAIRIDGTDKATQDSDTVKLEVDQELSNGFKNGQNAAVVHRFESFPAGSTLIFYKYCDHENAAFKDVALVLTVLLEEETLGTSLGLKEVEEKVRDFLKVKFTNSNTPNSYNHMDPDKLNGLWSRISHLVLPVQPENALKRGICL
Chain of Left-right determination factor 2 (Homo sapiens) (O00292 whole entry, looked up): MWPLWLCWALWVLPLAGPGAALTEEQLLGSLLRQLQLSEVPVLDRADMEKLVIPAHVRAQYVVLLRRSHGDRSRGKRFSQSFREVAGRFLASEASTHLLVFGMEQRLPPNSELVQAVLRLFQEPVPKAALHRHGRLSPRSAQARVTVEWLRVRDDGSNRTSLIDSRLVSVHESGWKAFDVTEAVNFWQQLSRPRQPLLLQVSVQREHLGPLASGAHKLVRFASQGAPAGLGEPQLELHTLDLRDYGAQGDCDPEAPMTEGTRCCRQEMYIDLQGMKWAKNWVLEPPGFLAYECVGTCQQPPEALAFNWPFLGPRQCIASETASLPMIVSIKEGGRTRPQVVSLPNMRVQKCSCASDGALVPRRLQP
Chain of Epidermal growth factor receptor (Homo sapiens) (P00533 whole entry, looked up): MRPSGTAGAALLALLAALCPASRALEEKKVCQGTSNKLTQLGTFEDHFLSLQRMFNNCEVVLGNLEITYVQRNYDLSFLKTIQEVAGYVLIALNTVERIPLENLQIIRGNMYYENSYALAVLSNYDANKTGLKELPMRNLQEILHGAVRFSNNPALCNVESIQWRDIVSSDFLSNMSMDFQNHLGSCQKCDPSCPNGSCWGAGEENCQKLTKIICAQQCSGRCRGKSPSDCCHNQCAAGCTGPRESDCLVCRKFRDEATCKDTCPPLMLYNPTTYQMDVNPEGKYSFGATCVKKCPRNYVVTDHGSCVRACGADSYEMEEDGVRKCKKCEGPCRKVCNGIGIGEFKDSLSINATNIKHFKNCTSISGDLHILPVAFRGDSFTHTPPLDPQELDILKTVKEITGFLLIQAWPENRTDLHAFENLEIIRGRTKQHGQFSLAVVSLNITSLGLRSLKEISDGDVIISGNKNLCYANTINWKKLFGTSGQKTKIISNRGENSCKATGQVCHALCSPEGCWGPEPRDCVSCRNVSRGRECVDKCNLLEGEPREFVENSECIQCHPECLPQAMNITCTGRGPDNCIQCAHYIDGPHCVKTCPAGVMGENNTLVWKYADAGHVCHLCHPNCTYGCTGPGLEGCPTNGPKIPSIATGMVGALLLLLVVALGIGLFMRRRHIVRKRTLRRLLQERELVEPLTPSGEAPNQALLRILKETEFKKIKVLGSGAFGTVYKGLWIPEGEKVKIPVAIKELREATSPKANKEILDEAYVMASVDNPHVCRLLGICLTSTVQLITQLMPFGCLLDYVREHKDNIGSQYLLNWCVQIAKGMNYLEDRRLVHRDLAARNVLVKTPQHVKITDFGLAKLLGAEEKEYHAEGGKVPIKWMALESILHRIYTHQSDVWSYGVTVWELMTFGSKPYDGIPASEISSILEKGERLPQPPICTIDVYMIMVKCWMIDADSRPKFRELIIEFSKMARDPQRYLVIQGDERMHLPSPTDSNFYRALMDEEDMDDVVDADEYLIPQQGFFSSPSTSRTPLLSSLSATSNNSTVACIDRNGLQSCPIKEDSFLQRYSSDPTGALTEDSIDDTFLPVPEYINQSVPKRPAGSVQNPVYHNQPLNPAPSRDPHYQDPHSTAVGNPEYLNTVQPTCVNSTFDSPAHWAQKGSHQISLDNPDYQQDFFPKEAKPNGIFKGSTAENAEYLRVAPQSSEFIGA
Chain of Dickkopf-related protein 1 (Homo sapiens) (O94907 whole entry, looked up): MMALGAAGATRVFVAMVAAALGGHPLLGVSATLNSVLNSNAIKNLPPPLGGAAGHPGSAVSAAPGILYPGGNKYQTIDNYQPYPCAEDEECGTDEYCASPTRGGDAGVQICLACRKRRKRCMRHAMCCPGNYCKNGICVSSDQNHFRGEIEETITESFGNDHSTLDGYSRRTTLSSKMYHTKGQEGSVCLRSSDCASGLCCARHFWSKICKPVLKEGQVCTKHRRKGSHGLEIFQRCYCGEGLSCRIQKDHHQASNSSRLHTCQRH

Row | Structure (SMILES) | composite z-score [1] | composite z-score [2] | composite z-score [3] | z-score [4] | composite z-score [5] | composite z-score [6] | composite z-score [7] | composite z-score [8] | composite z-score [9] | composite z-score [10] | composite z-score [11] | z-score [12] | composite z-score [13] | composite z-score [14] | composite z-score [15] | composite z-score [16] | composite z-score [17] | composite z-score [18] | composite z-score [19] | composite z-score [20]
1 | Cc1ccc(S[C@]2(C(=O)NCC(F)(F)F)CC(=O)N(Cc3ccccc3C(F)(F)F)[C@@H]2c2ccc(CO)cc2)cc1 | -0.57 | 0.228 | 0.942 | 0.338 (inactive) | -0.83 | -1.23 | -0.548 | -1.51 | -1.07 | 0.247 | -0.654 | 0.169 | -1.32 | -0.39 | 0.0313 | -0.199 | -0.253 | 0.526 | 0.0216 | -0.693
2 | COc1ccc(C(O)C2C=CC3C(=O)N(c4ccccc4)C(=O)C3N2Nc2ccc([N+](=O)[O-])cc2)c2ccccc12 (stereo not given) | 1.2 | 0.662 | 0.88 | -0.707 (inactive) | 0.981 | 1.32 | 0.385 | 1 | 0.226 | 0.642 | 1.45 | -0.749 | -0.0163 | 1.86 | 0.554 | 0.062 | 0.204 | 1.61 | 1.6 | 2.54
3 | CCCN1C(=O)[C@]2(CCC(=O)OC(C)(C)C)N=C(c3ccc(OCCCO)cc3)O[C@@H]2c2ccccc21 | 0.715 | 0.173 | 1.16 | 0.0554 (inactive) | 1.31 | 1.21 | -0.413 | 0.299 | -0.175 | 1.31 | 1.17 | -2.87 | -0.399 | -0.0977 | -0.148 | -0.124 | 0.0469 | 0.175 | 3.34 | 0.28
4 | NC(=O)N1C(=O)C2C(C1=O)C1C=C(CCCO)C2C(C2CC2)N1Cc1sc2ccccc2c1Cl (stereo not given) | 0.903 | -0.129 | 0.256 | 1.01 (inactive) | 1.15 | 1.09 | -0.271 | 0.808 | 0.158 | 0.303 | 0.173 | -1.63 | 0.138 | 1.42 | 0.459 | -0.0685 | 0.138 | 0.654 | 1.19 | 1.67
5 | COCCOC(=O)N1C(=O)[C@@]2(c3cc(C#CCCO)ccc31)[C@H](C(N)=O)[C@H]1C(=O)O[C@H](c3ccccc3)[C@H](c3ccccc3)N1[C@@H]2c1ccccc1OCCO | 1.59 | 0.7 | 0.694 | -0.871 (inactive) | 0.738 | 1.3 | 0.375 | 0.911 | 0.403 | 0.042 | 0.99 | -2.12 | 0.432 | 1.03 | 0.114 | -0.0445 | -0.0165 | 0.135 | 1.08 | 2.08
6 | O=C1NC(=O)C2C1C=CC(C(O)c1ccc([N+](=O)[O-])cc1)N2Nc1ccccn1 (stereo not given) | -0.0076 | 0.0152 | 0.14 | 1.34 (inactive) | 0.32 | -0.34 | 0.633 | -0.0907 | 0.328 | 0.854 | -0.382 | 0.403 | 0.33 | 0.259 | -0.746 | -0.102 | -0.138 | 0.0193 | 0.45 | -0.011
